From PubChem BioAssay (NCI)
About 83,000 compounds went through this panel and 20% of them were active in at least one assay; those are over-represented in the sample as a whole.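 Cell lines were cultured in 96-well plates, exposed to a single compound concentration, and assessed for percent growth 48 hours later.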 A number with no mark means an inactive call. Active and inactive are the calls of the source.

These molecules were tested on SK-MEL-2 melanoma (assay: NCI-60 one-dose screen, 48 h (100 = growth as untreated, 0 = no growth, -100 = all killed)). Conditions: 10 µM unless noted.
Experimental: Growth inhibition of the SK-MEL-2 human tumor cell line is measured as a screen for anti-cancer activity. Cells are grown in 96 well plates and exposed to the test compound for 48 hours. Compounds are tested at a single concentration, which is 10^-5 M for most compounds. The reported endpoint is percent growth (GI% or GIPRCNT), where numbers from 0 - 100% represent growth inhibition, and numbers from -100% - 0 represent cell death. For example, a value of 40 represents 60% growth inhibition. A value of 0 means no net growth occurred over the course of the experiment. A value of -40 indicates 40% of cells at the beginning of the experiment died by the end of the experiment. A value of -100 means all cells are dead at the end of the experiment.
NCI-60 Human Tumor Cell Lines Screen was performed using the standard one-dose NCI protocol, which is described in more detail at https://dtp.cancer.gov/discovery_development/nci-60/default.htm.
Compounds with GIPRCNT values below 10 were considered active. Activity score was based on GIPRCNT using the following formula: […]
Score is 0 for GIPRCNT values of 100 or above, 50 for GIPRCNT values of 0, and 100 for GIPRCNT values of -100.

Compound | growth
COc1cc(-c2ccc3ncnc(N4CCc5ccc(Cl)cc54)c3c2)cnc1Cl | 54.2%
S=C(NCCc1ccccc1)Nc1ccc(OCc2nc3ccc(Cl)cc3[nH]2)cc1 | 16.5%
CCCCNc1ccc2c3c(cccc13)C(=O)N(NCC(O)COc1ccc3c(C)cc(=O)oc3c1)C2=O (stereo not given) | 96.9%
COc1ccc(C2=NN(C(=O)[C@H]3[C@@H](c4ccco4)c4sc(=O)[nH]c4S[C@@H]3C)C(c3ccc4ccccc4c3)C2)cc1 (stereo not given in full) | 32.3%
Cc1cc(Cl)ccc1NC(=O)Nc1ccc(-c2ccc3c(c2)NC(=O)/C3=C\c2ccc[nH]2)cc1 | 121%
COc1ccc(-c2nc3ccc(-c4nnc(SCc5ccccc5)o4)cc3[nH]2)cc1OC | 66.4%
CN1C(=O)/C(=C\C(=O)c2cc3ccccc3oc2=O)c2ccccc21 | 65.1%
OC1CCC(Cn2c(C(F)(F)F)cc3c(Cl)ncnc32)CC1 (stereo not given) | -89.4% (active)
Cc1ccc(C(=O)Nc2ccc(-n3ccnc3)c(C(F)(F)F)c2)cc1C#Cc1cnc2cccnn12 | -23.6% (active)
COc1ccc2[nH]c(O)c(N=Nc3nc(-c4ccccc4)cs3)c2c1 | 83.7%
CN(C)C(=O)c1cc(-c2ccc3ncnc(N4CCc5cc(F)c(Cl)cc54)c3c2)cnc1N | -86% (active)
CCOc1ccc(-c2cc(-c3cc(C(C)C)c(O)cc3C)nn2-c2ccc(S(N)(=O)=O)cc2)cc1 | 54.5%
CS(=O)(=O)Nc1cc(-c2ccc3ncnc(N4CCc5cc(F)c(Cl)cc54)c3c2)cnc1Cl | -31.6% (active)
O=C(O)CC1S/C(=N/N=C/c2nc3ccccc3s2)NC1=O (stereo not given) | 116%
CC[C@]12C=CCN3CC[C@@]4(c5ccc(OC)cc5N(C)[C@H]4[C@@](O)(C(=O)OC)[C@@H]1OC(=O)CCC[P+](c1ccc(OC)cc1)(c1ccc(OC)cc1)c1ccc(OC)cc1)[C@@H]32 | -90.6% (active)
CC1CCc2c(sc3nc(SCC(=O)c4cccc(Br)c4)n(-c4ccccc4)c(=O)c23)C1 (stereo not given) | 99.2%
CN1CCN(C(=O)CCN(C(=O)Oc2cc3c(c4ccccc24)[C@H](CCl)CN3C(=O)c2cc3cc(OCCCN4CCC4)ccc3[nH]2)[C@H]2CCSSC2)CC1 | -83% (active)
O=c1ccc(Cn2c(C(F)(F)F)cc3c(Cl)ncnc32)c[nH]1 | -86.2% (active)
CC1=C(C(=O)Nc2ccccc2)C(c2cccc(Cl)c2Cl)n2c(nc3ccccc32)N1 (stereo not given) | 75.2%
Cc1ccc(O)cc1Nc1nc(SCCN2CCOCC2)nc2c1cnn2CC(Cl)c1ccc(Br)cc1 (stereo not given) | -35.9% (active)

Compound | growth
Nc1nn2c(-c3cc4cc(Br)ccc4oc3=O)ccnc2c1N=Nc1ccccc1 | 16.1%
CCCn1c(NC(=O)c2cccc(C(N)=O)c2)nc2cc(CN3CCCCC3)ccc21 | 115%
CC1=C(C)C(=O)C(N2CCSCC2)=CC1=O | 94.6%
COc1ccc(/C=C/C(=O)c2ccc(OC)c(S(N)(=O)=O)c2)c(C(F)(F)F)c1 | 60.8%
CCCCCCCCc1ccc(C(=O)Nc2ccc(C)cc2C(=O)O)cc1 | 94.8%
c1n[nH]cc1-c1nc2ccc3cn[nH]c3c2c2c1CCCC2 | 104%
CC(C)(C)C(=O)c1c2c(c3ccc4c5ccccc5ccc4n13)C(=O)c1ccccc1C2=O | 104%
COc1ccc(N=Nc2c(N)nn3c(-c4cc5cc(Br)ccc5oc4=O)ccnc23)cc1 | 29.6%
NS(=O)(=O)c1ccc(Nc2nc(N/N=C/c3cc(Br)c(O)c(Br)c3)nc(Nc3ccccc3)n2)cc1 | -5.4% (active)
CN(C)c1nc(NCCNS(=O)(=O)c2ccc(C(=O)/C=C/c3ccccc3)cc2)nc(N2CCOCC2)n1 | 97.6%
Cn1cc(-c2cc(N)n3nc(-c4c[nH]c5ccc(F)cc45)cc3n2)c2cccnc21 | 86.8%
OC(c1ccccc1)(c1ccccc1)C1CCN(c2ccc3nnc(Cl)n3n2)CC1 | 31.3%
CC1=C(C(=O)OC(C)C)C(c2ccc(O)cc2)NC(=O)N1 (stereo not given) | 96.5%
CC(C)C[C@H](NC(=O)CNC(=O)C[C@H]1O[C@@H]2OC3(C)CC[C@H]4[C@H](C)CC[C@@H]([C@H]1C)[C@@]24O3)B(O)O | -61.9% (active)
COc1ccccc1NC(=O)N/N=C/c1c[nH]c2ccccc12 | -24.9% (active)
O=C(N/N=C/c1ccsc1)c1[nH]c2ccc(Br)cc2c1-c1ccccc1 | -82.8% (active)
CN(C)CCCc1ccc(Nc2cnn(C)c(=O)c2Cl)cc1 | 112%
CC(=O)C[n+]1cccc2c3ccccc3ccc21 | 106%
CN1C(=O)C2(C(C#N)=C(c3ccc(Cl)cc3)Nc3c2c(-c2ccccc2)nn3-c2ccccc2)c2ccccc21 (stereo not given) | 89.8%
N/C(=N\c1nc2ccc([N+](=O)[O-])cc2s1)NC(=O)Nc1ccccc1Cl | 88.1%
